Test results published in PubChem BioAssay AID1845225 (National Center for Advancing Translational Sciences (NCATS), 2023).
Results filed as inconclusive are left out. The call rests on the fitted dose curve; in most records, active means well fitted curve in the direction sought with a large enough effect; inconclusive means small, poorly fitted or top-dose-only effect, or effect the other way, or another doubt; inactive means no such curve, though single readings can be large or run the other way.

Experiment: Confirmatory redox qHTS assay for identification of artifact compounds.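 Further: 0% = DMSO and 100% = DA3003 at 10 µM.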
Settings: Amplex Red/HRP redox cycling with DTT, fluorescence; series mostly up to 39 µM; redox activity vs DA3003: at the top concentration
In short: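 Amplex Red (25 uM final) and HRP (250 mU/mL final) in HBSS, compound 15 min, then 250 uM DTT final 30 min, room temperature, dark; fluorescence 525/598 nm, normalized to DMSO and 10 uM DA3003, Hill fitted.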

Redox activity vs DA3003, inactive:
COc1ccc(C(=O)Nc2ccc(-n3nncc3-c3ccccc3)cc2)cc1OC 2.69%
O=C(CSc1nc(-c2ccccc2)[nH]c1-c1ccc(F)cc1)NC1CCCC1 -1.72%
CC(C)Oc1ccc(C(=O)N2CCC(c3nc4ccccc4s3)CC2)cc1 4.93%
COc1ccc(-c2nc(CS(=O)CC(=O)NCCc3ccccc3)c(C)o2)cc1OC (stereo not given) 4.2%
O=C1c2oc3ccc(F)cc3c(=O)c2C(c2cccc([N+](=O)[O-])c2)N1CCCN1CCOCC1 (stereo not given) 18.1%
Cc1cc(C(=O)N2CCN(c3cccc(Cl)c3)CC2)c2c(C)nn(-c3ccccc3Cl)c2n1 7.17%
COc1ccc(CCNC(=O)c2cc(=O)[nH]c3ccc(S(=O)(=O)N4CCCCC4)cc23)cc1OC 3.88%
Cc1ccc(C)c(N2CCN(S(=O)(=O)c3cc(Br)cc4c3N(C(=O)C3CC3)CC4)CC2)c1 -0.374%
Cc1ccc(Cl)cc1N1C(=O)N(Cc2ccc(C#N)cc2)c2ccccc2S1(=O)=O -1.31%
Cc1cccc(C)c1NC(=O)CCSCCc1ccccn1 4.48%
COc1cc(O)c(C(CC(=O)N2CCCCC2)c2ccc(C)cc2)c(OC)c1 (stereo not given) 5.48%
Cc1ccccc1NC(=O)Cn1c(=O)n(CCc2ccccc2)c(=O)c2sc3ccccc3c21 0.765%
O=C1c2ccccc2C(=O)N1c1ccc2ncccc2c1 -1.1%
O=S(=O)(NCCCCNS(=O)(=O)c1cccc2cccnc12)c1cccc2cccnc12 3.74%
COc1ccc(N2CCN(Cc3cc(=O)oc4ccc(OC)cc34)CC2)cc1 3.17%
CN(C)CCNC(=O)CN1C(=O)CCn2nc(-c3cn(C)c4ccccc34)cc21 2.61%
O=C(NCCSc1c(-c2ccc(Br)cc2)[nH]c2ccccc12)c1ccc(S(=O)(=O)N2CCOCC2)cc1 0.987%
CCOC(=O)Cc1cccc(-c2cc(CCCCCCc3ccc(O[C@H]4O[C@H](COC(C)=O)[C@@H](OC(C)=O)[C@H](OC(C)=O)[C@@H]4OC(C)=O)c(-c4cccc(CC(=O)OCC)c4)c3)ccc2O[C@H]2O[C@H](COC(C)=O)[C@@H](OC(C)=O)[C@H](OC(C)=O)[C@@H]2OC(C)=O)c1 0.744%
Cc1ccc(C(=O)CSc2nc(-c3ccccc3)nc3c2CCCC3)c(C)c1 -1.81%
O=C(Nc1nnc(S(=O)(=O)N2CCCC2)s1)c1ccccc1Cl -0.529%
CC(C)C[C@H](NC(=O)[C@@H](Cc1c[nH]c2ccccc12)NC(=O)[C@H](Cc1ccc(O)cc1)NC(=O)[C@H](CO)NC(=O)[C@H](Cc1c[nH]c2ccccc12)NC(=O)[C@H](Cc1cnc[nH]1)NC(=O)[C@@H]1CCC(=O)N1)C(=O)N[C@@H](CCCN=C(N)N)C(=O)N1CCC[C@H]1C(=O)NCC(N)=O 13.9% [at 13.1 µM]
Cc1cccc(NC(=O)CN2C(=O)C(c3ccc(F)cc3)=NC23CCCCCC3)c1 -0.49%
Cc1cc(NC(=O)c2ccc([S+](=O)([O-])NCc3ccc(Cl)c(Cl)c3)cc2)no1 -1.65%
COc1cc2c3cc1OCc1c(O)c(OC)cc4c1C(Cc1ccc(cc1)Oc1cc(ccc1O)CC3N(C)CC2)N(C)CC4 (stereo not given) 2.31%
CCC(CC)c1nn2c(=O)cc(COc3ccc(NC(=O)c4ccccc4C)cc3)nc2s1 -0.612%
CCOc1ccc(C(=O)N2CCC(c3nc(-c4ccc(S(=O)(=O)N5CCCC5)cc4)no3)CC2)cc1 7.69%
COc1ccc(NC(=O)CSc2nc(-c3ccccc3)nc3c2Cc2c(CO)cnc(C)c2O3)cc1Cl 6.51%
CCCCCOC(=O)c1[nH]c2c(c1C)C(=O)CC(c1ccco1)C2 (stereo not given) 0.438% [at 78.4 µM]
O=C1CCc2cc(S(=O)(=O)Nc3cccc(F)c3)ccc2N1 -0.966%
Cc1ccc(NS(=O)(=O)c2ccc3c(c2)CCN(C(=O)C(F)(F)F)C3)cc1C 0.556%
CN(C(=O)CSc1nc2ccc(NC(=O)c3cccs3)cc2s1)c1ccccc1 1.39%
Cc1nc(S(=O)(=O)N2CCN(c3ccccc3F)CC2)cn1C 0.568%
Cc1ccc(OCCn2c(CCNC(=O)OC(C)(C)C)nc3ccccc32)cc1 2.68%
O=C(Nc1onc2c1CCCC2)c1ccc(Cl)cc1 -0.563%
Cc1nc2ccc(S(=O)(=O)N(CC(=O)Nc3ccc(F)cc3F)Cc3ccccc3)cc2s1 5.1%
COc1ccc(S(=O)(=O)N(CCc2ccccc2)CC(=O)Nc2cc(Cl)ccc2C)cc1 -0.652%
O=C(Cn1nc(-c2ccc(Cl)cc2)ccc1=O)NCCc1ccccc1 8.85%
O=C(Nc1ccc(C(F)(F)F)cc1)C1(c2cccs2)CCOCC1 1.08%
COc1ccccc1CNC(=O)CCC(=O)N1Cc2ccccc2Oc2ncccc21 3.23%
O=c1c2ccccc2sn1-c1cc(S(=O)(=O)N2CCOCC2)ccc1N1CCCCC1 -2.02%
